Data published in PubChem BioAssay (NCI).
About 79,000 compounds went through this panel and 15% of them were active in at least one assay; those are over-represented in the sample as a whole. Active and inactive are the calls of the source. Rule as the data show it: active = growth inhibition above about 70%; inactive = the rest.

Assay: NCI Yeast Anticancer Drug Screen. Data for the CLN2oe strain (AID 163);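 also: 0% = growth of vehicle-only control cultures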
Settings: S. cerevisiae CLN2oe strain, active compounds read high
Method: Growth inhibition of yeast strains with defined genetic alterations is measured as a screen for potential anti-cancer activity. Selected strains with alterations in DNA damage repair or cell cycle control were exposed to compounds and growth inhibition was measured relative to vehicle treated controls. The strain used in this assay is CLN2oe

Measured: growth inhibition

O=C(N/N=C/c1ccc2c(c1)CCC2)c1ccccc1[N+](=O)[O-]
inactive: at 1.2 µM -3% | at 3.7 µM -5% | at 11.0 µM 21% | at 33.0 µM 18%
active: at 100.0 µM 94%

CN(C)CCn1c2ccccc2c2nc3cc4ccccc4cc3nc21
active: at 100.0 µM 98%
inactive: at 1.2 µM 0% | at 3.7 µM 3% | at 11.0 µM 21% | at 33.0 µM 57%

O=c1oc(C(C(F)(F)F)C(F)(F)F)nc2ccccc12
inactive: at 1.2 µM 18% | at 3.7 µM 12% | at 11.0 µM 26% | at 33.0 µM 1% | at 100.0 µM 15%

NCC(O)CSCc1ccc(Cl)cc1 (stereo not given)
inactive: at 1.2 µM -2% | at 3.7 µM 0% | at 11.0 µM -2% | at 33.0 µM 0% | at 100.0 µM 28%

OC(c1ccc(Br)cc1)(c1cccs1)C1CC1 (stereo not given)
active: at 33.0 µM 96% | at 100.0 µM 96%
inactive: at 1.2 µM 6% | at 3.7 µM 2% | at 11.0 µM 26%

Cc1ccnc(NS(=O)(=O)c2ccc(Nc3c4ccccc4nc4ccccc34)cc2)n1
inactive: at 1.2 µM 13% | at 3.7 µM 1% | at 11.0 µM 14% | at 33.0 µM 39% | at 100.0 µM 60%

COc1cc(C(C)C(C(=O)O)C(=O)C(=O)O)cc(OC)c1OC (stereo not given)
inactive: at 1.2 µM 2% | at 3.7 µM 5% | at 11.0 µM 4% | at 33.0 µM 5% | at 100.0 µM 7%

O=C1OC(/C=C/c2ccccc2)Sc2ccccc21 (stereo not given)
inactive: at 1.2 µM 0% | at 3.7 µM 2% | at 11.0 µM -1% | at 33.0 µM 3% | at 100.0 µM 17%
